Some of the results follow. The true hit rate is not given.
Molecular target: furin, P09958
Assay: furin cleavage Z-score vs untreated control; higher = more cleavage, active = 3.5 or more, inactive = 1 or less, 8 variable residues between constant flanks
Method in brief: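 The cleavage Z-score was derived for purified furin acting on 8-mer peptides held on magnetic beads and fused to a cDNA oligonucleotide. Digests lasted 7.5, 15 or 30 min at 1:10 enzyme:substrate in 50 mM HEPES pH 7.5 with CaCl2 and NaCl. Sequencing counts of released DNA, log-transformed against furin-free reactions, were lowess-adjusted and scaled by median absolute deviation.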

furin, P09958, sequence (P09958 whole entry): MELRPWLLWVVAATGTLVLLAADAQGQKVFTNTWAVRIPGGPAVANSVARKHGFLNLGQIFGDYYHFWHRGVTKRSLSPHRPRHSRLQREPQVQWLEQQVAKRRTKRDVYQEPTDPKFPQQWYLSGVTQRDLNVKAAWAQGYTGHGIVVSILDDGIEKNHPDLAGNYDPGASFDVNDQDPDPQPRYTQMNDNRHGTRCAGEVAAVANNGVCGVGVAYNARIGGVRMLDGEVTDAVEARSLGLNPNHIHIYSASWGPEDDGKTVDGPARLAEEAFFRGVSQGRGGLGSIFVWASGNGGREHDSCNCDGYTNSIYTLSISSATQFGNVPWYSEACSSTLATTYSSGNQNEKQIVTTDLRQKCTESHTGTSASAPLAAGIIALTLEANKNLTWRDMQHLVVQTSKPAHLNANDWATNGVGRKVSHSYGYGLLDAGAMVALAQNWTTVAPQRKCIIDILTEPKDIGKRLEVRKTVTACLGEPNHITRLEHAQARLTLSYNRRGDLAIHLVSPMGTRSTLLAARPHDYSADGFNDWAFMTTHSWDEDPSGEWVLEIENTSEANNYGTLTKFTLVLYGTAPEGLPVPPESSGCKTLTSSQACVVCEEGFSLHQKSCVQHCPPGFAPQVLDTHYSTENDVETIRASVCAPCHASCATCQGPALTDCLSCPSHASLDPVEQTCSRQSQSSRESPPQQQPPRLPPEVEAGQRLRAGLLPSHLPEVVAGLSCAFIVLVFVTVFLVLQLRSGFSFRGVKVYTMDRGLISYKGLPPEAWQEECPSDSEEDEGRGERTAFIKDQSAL

| Sequence | furin cleavage Z-score (7.5 min) | furin cleavage Z-score (15 min) | furin cleavage Z-score (30 min) |
| --- | --- | --- | --- |
| CASTPCSFHLAGNASASA [HC2527] | -0.634 (inactive) | 0.268 (inactive) | 1.39 |
| CAAAYCLSTGAGNASASA [HC996] | 0.288 (inactive) | 0.367 (inactive) | -0.487 (inactive) |
| CANAYTTGPCAGNASASA [HC1192] | 0.653 (inactive) | 0.298 (inactive) | 0.115 (inactive) |
| CAMEECSQSLAGNASASA [HC1757] | 0.758 (inactive) | -0.436 (inactive) | 0.392 (inactive) |
| CAHRCRHKRWAGNASASA [FS-133] | 5.93 (active) | 10.1 (active) | 8.03 (active) |
| CARAQRFWSWAGNASASA [FS-3242] | -0.658 (inactive) | -0.187 (inactive) | -0.233 (inactive) |
| CATAKREKRWAGNASASA [FS-1421] | 7.45 (active) | 10.5 (active) | 8.76 (active) |
| CAMRSRNGRWAGNASASA [FS-830] | 0.613 (inactive) | 0.727 (inactive) | 2.67 |
| CAEVVTSQWVAGNASASA [HC2222] | -0.277 (inactive) | -0.189 (inactive) | 0.204 (inactive) |
| CATTPCGGSWAGNASASA [HC62] | -1.67 (inactive) | 0.588 (inactive) | -0.211 (inactive) |
| CADTMEECSQAGNASASA [HC1818] | -0.715 (inactive) | -1.26 (inactive) | -0.384 (inactive) |
| CAVWKRRAEDAGNASASA [FS-2624] | 0.714 (inactive) | -0.547 (inactive) | 0.046 (inactive) |
| CALPGRDGRDAGNASASA [FS-457] | -0.75 (inactive) | 1.1 | 0.0293 (inactive) |
| CALNERIRRDAGNASASA [FS-940] | 13.3 (active) | 15.6 (active) | 11.4 (active) |
| CAVHVRIRRDAGNASASA [FS-1428] | 15.3 (active) | 15.9 (active) | 11.3 (active) |
| CAVKGRGRRDAGNASASA [FS-889] | 10.2 (active) | 9.87 (active) | 8.49 (active) |
| CAGNNTLHCPAGNASASA [HC448] | 0.837 (inactive) | 0.103 (inactive) | 0.597 (inactive) |
| CAYSTYGKFLAGNASASA [HC807] | 0.775 (inactive) | -0.645 (inactive) | -0.0395 (inactive) |
| CAHVGPGEGAAGNASASA [HC1113] | -0.488 (inactive) | 0.461 (inactive) | -1.05 (inactive) |
| CAKERRYARKAGNASASA [FS-257] | 4.36 (active) | 5.28 (active) | 4.54 (active) |
| CAKERREKRAAGNASASA [FS-601] | 5.22 (active) | 4.77 (active) | 4.29 (active) |
| CARLRDSGRAAGNASASA [FS-85] | 0.0348 (inactive) | -1.47 (inactive) | -0.955 (inactive) |

| Sequence | furin cleavage Z-score (7.5 min) | furin cleavage Z-score (15 min) | furin cleavage Z-score (30 min) |
| --- | --- | --- | --- |
| CARLCRSVSGAGNASASA [FS-1859] | 0.288 (inactive) | 0.971 (inactive) | 1.11 |
| CARLEREKRAAGNASASA [FS-859] | 7.92 (active) | 10 (active) | 6.63 (active) |
| CAQKRREKKAAGNASASA [FS-79] | -0.611 (inactive) | 2.25 | 1.6 |
| CARLCRRSRAAGNASASA [FS-1561] | 6.16 (active) | 7.37 (active) | 6.05 (active) |
| CAKLKLTPIAAGNASASA [HC1637] | -0.816 (inactive) | -1.09 (inactive) | -2.93 (inactive) |
| CAKESRGARGAGNASASA [FS-447] | -0.759 (inactive) | -0.656 (inactive) | -0.69 (inactive) |
| CAHAPTGSGKAGNASASA [HC775] | 0.395 (inactive) | -1.05 (inactive) | -0.0524 (inactive) |
| CAMEGCSQHLAGNASASA [HC1716] | 1.23 | 0.47 (inactive) | 0.552 (inactive) |
| CAAEMEECSQAGNASASA [HC1783] | -0.835 (inactive) | 2.03 | -0.939 (inactive) |
| CASTPCSSHLAGNASASA [HC2537] | -0.548 (inactive) | -0.18 (inactive) | 0.0993 (inactive) |
| CAEVVTSTFVAGNASASA [HC2227] | 0.885 (inactive) | 0.0423 (inactive) | 0.809 (inactive) |
| CASRPSWGPTAGNASASA [HC212] | -1.22 (inactive) | 0.133 (inactive) | -0.131 (inactive) |
| CAYRFVAPGEAGNASASA [HC910] | -0.691 (inactive) | -0.942 (inactive) | -0.913 (inactive) |
| CAYRTRRKREAGNASASA [FS-637] | 9.23 (active) | 8.28 (active) | 6.71 (active) |
| CAIPKARRPEAGNASASA [HC193] | -0.401 (inactive) | -0.306 (inactive) | -0.34 (inactive) |
| CAPSPEFFTEAGNASASA [HC1219] | -1.44 (inactive) | -0.301 (inactive) | -0.0659 (inactive) |
| CAEVAERKREAGNASASA [FS-1195] | -1.19 (inactive) | 1.03 | 0.657 (inactive) |
| CAPSRRRKREAGNASASA [FS-1385] | 13.2 (active) | 15 (active) | 9.92 (active) |
| CAPTRRRWREAGNASASA [FS-1386] | 5.77 (active) | 5.98 (active) | 7.12 (active) |
| CAEAEVPCHRAGNASASA [HC2443] | 1.31 | 1.69 | -0.0334 (inactive) |
| CAPLEVVTSTAGNASASA [HC2279] | 0.247 (inactive) | 0.62 (inactive) | 0.87 (inactive) |
| CAKPAIIPDRAGNASASA [HC1006] | -0.622 (inactive) | 0.0184 (inactive) | -0.00549 (inactive) |

Source: the supplement of paper PMC3545927
